Shiga inhibitor = inhibitors of Shiga toxin in Vero cells | Vero cells, Shiga toxin protein synthesis inhibition reporter | AID 2315 | 290,000 tested, 9.2% active | inhibition, % at 38.7 µM; in the data active = inhibition mostly above about 28%, no sharp cut-off; inactive = mostly below about 43%
Marburg entry inh = Marburg virus entry inhibition; 300,000 tested, 1.8% active; Marburg virus pseudotyped entry inhibition, cell reporter; Potency, µM (top dose mostly 37.8 µM), usual class: inhibitors; calls by dose curve; tested in HEK293 cells
Vaccinia Venus = inhibitors of vaccinia virus (Venus reporter); AID 720580; 330,000 tested, 0.46% active; Vaccinia virus Venus reporter expression, fluorescence; Potency, µM (highest dose often 36.5 µM), hits mostly inhibitors; calls by dose curve; tested in A549 cells; note: nearly all actives have a fitted effect of over 30% in size
Cycloheximide cs = counter-screen for Shiga toxin inhibitors: cycloheximide protein synthesis inhibition. 300,000 tested, 12% active. max response, %. cell reporter, cycloheximide protein synthesis inhibition counterscreen. AID 2314; in the data active = max response mostly above about 13%, no sharp cut-off; inactive = mostly below about 14%; note: read at 38.3 µM for the half of the compounds with a filed dose
Lassa entry inh = blocks Lassa virus binding to or entry into cells | Potency, µM (highest dose often 37.9 µM), hits mostly inhibitors | 300,000 tested, 1.2% active | Lassa virus pseudotype entry inhibition, cell reporter; calls by dose curve; tested in HEK293 cells; note: nearly all actives have a fitted effect of over 50% in size
VACV mCherry inh = inhibitors of vaccinia virus infection (mCherry reporter signal). Vaccinia virus mCherry reporter infection, fluorescence. Potency, µM (doses to about 36.5 µM), actives largely listed as inhibitors. 310,000 tested, 0.63% active. AID 720579; calls by dose curve; tested in A549 cells; note: nearly all actives have a fitted effect of over 35% in size
Of the large screens only hits and unclear results are named; the others gave an inactive call; ! = not confirmed by another sample. This is one part of a sample in which hits are shown more often than they occur.

CCCCn1cc(S(=O)(=O)c2ccc(OC)cc2)c(=O)c2cc(F)c(N3CCOCC3)cc21	none (no result: Shiga inhibitor, Marburg entry inh, Cycloheximide cs)
CC1CCN(C(=O)c2cc(-c3ccc(Br)cc3)on2)CC1	Marburg entry inh inconclusive (no result: Shiga inhibitor, Cycloheximide cs)
COc1ccc(NC(=O)CSC2CCCCC2)cc1	Shiga inhibitor 153.2, Marburg entry inh inconclusive, Cycloheximide cs 61.2, Lassa entry inh inconclusive
CC(C)CN(C(=O)c1ccc(=O)n(C)n1)c1nc2ccccc2s1	Cycloheximide cs 15, Lassa entry inh inconclusive (no result: Vaccinia Venus, VACV mCherry inh)
CCCCCC(=O)Nc1ccc(N2CCN(CC)CC2)c(Cl)c1	Shiga inhibitor 103, Cycloheximide cs 60 (no result: Vaccinia Venus, VACV mCherry inh)
Cn1cccc1/C=C1/SC(=O)N(CC(=O)N2CCCC2)C1=O	none (no result: Lassa entry inh)
Cc1ccc(CNc2ccc(N3CCOCC3)cc2)cc1	Shiga inhibitor 52, Marburg entry inh inconclusive, Cycloheximide cs 21
O=C(c1ccccc1)n1c(=S)nc2ccccn21	Shiga inhibitor 96.9, Marburg entry inh inconclusive, Cycloheximide cs 52.3
Cc1cccc(NC(=O)c2cccc(OC(=S)N3CCOCC3)c2)c1	Lassa entry inh inconclusive
COc1ccc(CNCC(O)(c2ccccc2)c2ccc(F)cc2)cc1 (stereo not given)	Marburg entry inh 11µM
O=C(C1COc2ccccc2O1)N1CCc2ccccc21 (stereo not given)	Shiga inhibitor 67.4, Cycloheximide cs 67.7
CC1CCC(NC(=O)CNC(=O)Cc2cccc3ccccc23)CC1 (stereo not given)	none
NS(=O)(=O)c1ccc(NC2=CC(=O)C(=O)c3ccccc32)cc1	Vaccinia Venus inconclusive
Oc1ccc(C=NNc2nc3ccccc3s2)c(O)c1	Marburg entry inh inconclusive, Vaccinia Venus inconclusive, Lassa entry inh inconclusive, VACV mCherry inh 5µM (no result: Shiga inhibitor, Cycloheximide cs)
COc1ccc(-c2cc3c(=O)n(CC(=O)Nc4ccccc4C(F)(F)F)ccn3n2)cc1OC	none (no result: Shiga inhibitor, Marburg entry inh, Cycloheximide cs)
CC(=O)c1sc2nc(-c3ccco3)ccc2c1N	Shiga inhibitor 75.8, Marburg entry inh inconclusive, Cycloheximide cs 31.6
COc1cc(C=O)ccc1OCCCOc1ccccc1C(=O)O	Marburg entry inh inconclusive, Lassa entry inh inconclusive (no result: VACV mCherry inh)
CCCCOc1ccc(N(CC(=O)NC2CCCC2)C(=O)CCC(=O)Nc2ccccn2)cc1	Marburg entry inh inconclusive
Cc1ccc(C(=O)Nc2ccc3c(c2)OCO3)cc1Cl	Shiga inhibitor 168, Cycloheximide cs 51 (no result: Marburg entry inh, Vaccinia Venus, Lassa entry inh, VACV mCherry inh)
Cc1cccc(NC(=O)c2ccc(CN3CCN(Cc4ccccc4)CC3)cc2)c1	Cycloheximide cs 27
COC(=O)C1=C(C)NC(C)=C(C(=O)OCC2CCCO2)C1c1ccc(Cl)c([N+](=O)[O-])c1 (stereo not given)	none (no result: Marburg entry inh, Vaccinia Venus, Lassa entry inh, VACV mCherry inh)
COCC1CCN(C(=O)c2cc(COc3ccc4ncccc4c3)on2)CC1	Lassa entry inh inconclusive
O=C(Nc1nc(-c2ccccn2)cs1)c1ccc2c(c1)OCCO2	Shiga inhibitor 62, Vaccinia Venus inconclusive, Cycloheximide cs 44, VACV mCherry inh 11µM (no result: Marburg entry inh, Lassa entry inh)
O=C(CCS(=O)(=O)c1cccc2nonc12)Nc1c(F)cccc1F	none (no result: Shiga inhibitor, Cycloheximide cs)
CC1CCC/C(=C\Nc2ccc(O)cc2)C1=O (stereo not given)	Shiga inhibitor 80, Cycloheximide cs 52 (no result: Vaccinia Venus, VACV mCherry inh)
COc1ccc(NC2CCCN(C(=O)CN3CCOC3=O)C2)cc1OC (stereo not given)	none (no result: Marburg entry inh, Vaccinia Venus, Lassa entry inh, VACV mCherry inh)
CN(C)c1ccc(Nc2nc(-c3cccnc3)cs2)cc1	Shiga inhibitor 59, Marburg entry inh inconclusive, Cycloheximide cs 52, Lassa entry inh inconclusive
COc1cccc(C(=O)NC(=O)Nc2cc(C)on2)c1	Shiga inhibitor 71, Cycloheximide cs 56 (no result: Lassa entry inh)
CCOc1cccc(C2CC(=O)Nc3cc4c(cc32)OCCO4)c1 (stereo not given)	Marburg entry inh 2.2µM, Lassa entry inh inconclusive (no result: Shiga inhibitor, Cycloheximide cs)
COc1cccc(-c2nc(-c3ccc(NC(=O)c4cccnc4)cc3)no2)c1	Marburg entry inh inconclusive, Lassa entry inh inconclusive (no result: VACV mCherry inh)
Cc1ccc(Cl)cc1NC(=O)c1cc(NC(=O)C2CCCCC2C(=O)O)ccc1N1CCOCC1 (stereo not given)	Lassa entry inh 10µM
CN(C(=O)CSc1nc2ccc(NC(=O)c3ccccc3)cc2s1)c1ccccc1	Marburg entry inh inconclusive, Lassa entry inh inconclusive (no result: Shiga inhibitor, Cycloheximide cs)
Cc1ccc2c(=O)c(C(=O)c3ccc(F)cc3)cn(CC(=O)NCCc3ccccc3)c2n1	none (no result: Shiga inhibitor, Marburg entry inh, Cycloheximide cs)
O=C(C1CCN(S(=O)(=O)c2ccccc2)CC1)N1CCCCCC1	none
O=C(NN1C(=O)C2C(C1=O)C1C=CC2C12CC2)c1cccc(Cl)c1 (stereo not given)	none
COc1ccc(N2C(=O)c3ccccc3NC2c2ccccc2O)cc1 (stereo not given)	Shiga inhibitor 56.5, Cycloheximide cs 42.6 (no result: Marburg entry inh, Vaccinia Venus, Lassa entry inh, VACV mCherry inh)
CSc1ccccc1C(=O)Nc1nc2ccccc2c(=O)[nH]1	Shiga inhibitor 80, Marburg entry inh inconclusive, Cycloheximide cs 32, Lassa entry inh inconclusive
CCOC(=O)CNC(=O)C1CCCCC1	none (no result: Shiga inhibitor, Marburg entry inh, Cycloheximide cs, Lassa entry inh)

Screens as filed in PubChem.
